The supplement of paper PMC10849652
About 7,900 targets were measured; listed, in parts, are those with a hit and a random draw of the rest. About 0.6% of all pairs of compound and target were hits.

Key:
Assay in all cases: log2 fold change, soluble protein after heating vs DMSO (PISA); higher = thermal stabilisation; K562 cells, 10 uM, 30 min; active = over 0.2 and 3.5 SD of the protein, either way, in both replicates (recomputed)
[1] = compound: C/C(=N\NC(=O)C1=CC(=CC=C1)S(=O)(=O)N2CCOCC2)/C3=C(C=CC(=C3)Cl)O
Procedure, shortened: (§1)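 Values are thermal stability changes relative to control samples and are taken from duplicates. They are stated as log2 fold changes. Before quantification by TMTpro 16plex LC-MS/MS with equalised channel sums, K562 cells at 2×10^6 cells/mL were treated with 10 μM compound for 30 min, heated in aliquots for 3 min across 48°C-58°C, pooled, extracted in PBS with 0.5% NP-40 at 4°C, and centrifuged at 21,000xg for 90 min to give the soluble supernatant.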

[2] = compound: C1=CC(=C(C=C1Cl)C2=NC3=NC=CN=C3C(=N2)NC4=CC=NC=C4)F
Procedure, shortened: as §1

[3] = compound: C1=CC2=C(C=CC(=C2)/C=C\3/C(=O)NC(=NCC4=CC=CS4)S3)N=C1
Procedure, shortened: as §1

[4] = compound: C1=CC2=NC=CN=C2C=C1/C=C/3\C(=O)NC(=O)S3
Procedure, shortened: as §1

[5] = compound: C1=CC=C(C=C1)C2=NC(=C(N2)C3=CC=NC=C3)C4=CC(=C(C=C4)Cl)O
Procedure, shortened: as §1

[6] = compound: C1=CC=C2C(=C1)C3=NNC4=CC=CC(=C43)C2=O
Procedure, shortened: as §1

[7] = compound: C1CCN(C1)C(=O)NC2=CC=CC(=C2)NC3=NC=C(C(=N3)NCCC4=CN=CN4)Br
Procedure, shortened: as §1

[8] = compound: C1CN(CCC1(CC2=CC=C(C=C2)Cl)N)C3=NC=NC4=C3C=CN4
Procedure, shortened: as §1

IRAK-1-4 Inhibitor I = compound: C1COCCN1CCN2C3=CC=CC=C3N=C2NC(=O)C4=CC(=CC=C4)[N+](=O)[O-] [IRAK-1-4 Inhibitor I]
Procedure, shortened: as §1

ibrutinib = compound: C=CC(=O)N1CCC[C@@H](n2nc(-c3ccc(Oc4ccccc4)cc3)c3c(N)ncnc32)C1 [ibrutinib]
Procedure, shortened: as §1

[9] = compound: CC(=O)c1cnc2ccc(-c3cc(Cl)c(O)c(Cl)c3)nc2c1N[C@H]1CC[C@H](CN(C)C)CC1
Procedure, shortened: as §1

ralimetinib = compound: CC(C)(C)Cn1c(N)nc2ccc(-c3[nH]c(C(C)(C)C)nc3-c3ccc(F)cc3)nc21 [ralimetinib]
Procedure, shortened: as §1

[10] = compound: CC(C)(O)CC(=O)NCCn1ccc2ncnc(Nc3ccc(Oc4cccc(C(F)(F)F)c4)c(Cl)c3)c21
Procedure, shortened: as §1

[11] = compound: CC(C)C[C@@H](C=O)NC(=O)[C@H](CC(C)C)NC(=O)[C@H](CC(C)C)NC(=O)OCc1ccccc1
Procedure, shortened: as §1

pinometostat = compound: CC(C)N(C[C@H]1O[C@@H](n2cnc3c(N)ncnc32)[C@H](O)[C@@H]1O)[C@H]1C[C@@H](CCc2nc3cc(C(C)(C)C)ccc3[nH]2)C1 [pinometostat]
Procedure, shortened: as §1

[12] = compound: CC1=C(C(CC(=O)N1)C2=CC=C(C=C2)C(F)(F)F)C(=O)NC3=C(C=C4C(=C3)C=NN4)F
Procedure, shortened: as §1

[13] = compound: CC1=C(C2=C(C=C1)C(=O)C3=CC=CC=C3N2CCCN)C
Procedure, shortened: as §1

erlotinib = compound: C#Cc1cccc(Nc2ncnc3cc(OCCOC)c(OCCOC)cc23)c1 [erlotinib]
Procedure, shortened: as §1

[14] = compound: C1=CC(=CC=C1C2=NC3=C(N2)C=C(C=C3)C(=O)N)OC4=CC=C(C=C4)Cl
Procedure, shortened: as §1

[15] = compound: CC(C)C1=C2N=C(C=C(N2N=C1)NCC3=CC=CC=C3)NCCCCCCN
Procedure, shortened: as §1

Measured: log2 fold change

TBP (UniProt P20226)
inactive: [1] -0.016 | [2] 0.027 | [3] 0.073 | [4] 0.041 | [5] 0.012 | [6] -0.058 | [7] 0.018 | [8] 0.157 | IRAK-1-4 Inhibitor I 0.018 | ibrutinib -0.029 | [9] 0.091 | ralimetinib -0.016 | [10] 0.036 | [11] -0.002 | pinometostat -0.019 | [12] -0.046
active: [13] 0.528

TK1 (UniProt K7ERV3)
inactive: [1] 0.063 | [2] -0.011 | [3] 0.028 | [4] -0.006 | [5] -0.069 | [6] 0.037 | [7] -0.015 | [8] 0.061 | ibrutinib -0.033 | [9] -0.071 | ralimetinib -0.025 | [10] -0.122 | [11] 0.078 | [12] 0.004 | [13] -0.037

STK17B (UniProt O94768)
inactive: erlotinib 0.128 | [14] 0.072 | [4] -0.169 | IRAK-1-4 Inhibitor I -0.12 | ibrutinib -0.235 | [15] -0.262 | pinometostat 0.033

THAP9 (UniProt Q9H5L6)
inactive: [3] 0.163 | [4] -0.211 | [5] 0.123 | [6] -0.057 | IRAK-1-4 Inhibitor I 0.07 | ibrutinib 0.002 | [9] -0.105 | ralimetinib 0.178 | [11] -0.025 | pinometostat -0.035 | [12] 0.027
active: [1] -0.733

TDP1 (UniProt Q9NUW8)
inactive: erlotinib 0.141 | [15] 0.156

SLC35B1 isoform 2 (UniProt P78383)
inactive: erlotinib -0.024 | [2] -0.008 | [14] 0.127 | [4] 0.018 | [5] 0.085 | [7] -0.021 | [8] 0.271 | IRAK-1-4 Inhibitor I -0.067 | ibrutinib 0.09 | ralimetinib -0.184 | [10] -0.217 | [15] -0.04 | [11] 0.038 | pinometostat 0.065 | [12] -0.086 | [13] 0.011

SNX15 (UniProt Q9NRS6)
UniProt Q9NRS6, sequence (Q9NRS6 whole entry, looked up): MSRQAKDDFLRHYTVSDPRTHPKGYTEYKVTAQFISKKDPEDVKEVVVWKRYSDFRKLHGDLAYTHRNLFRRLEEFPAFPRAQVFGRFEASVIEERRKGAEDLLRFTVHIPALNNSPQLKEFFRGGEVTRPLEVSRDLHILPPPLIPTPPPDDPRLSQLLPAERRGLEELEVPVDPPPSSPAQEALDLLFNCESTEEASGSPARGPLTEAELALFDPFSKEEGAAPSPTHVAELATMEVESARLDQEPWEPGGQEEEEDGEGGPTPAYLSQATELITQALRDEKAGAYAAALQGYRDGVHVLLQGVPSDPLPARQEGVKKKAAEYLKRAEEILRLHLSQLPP
inactive: [1] 0.062 | [3] -0.088 | [4] -0.006 | [5] 0 | [6] -0.065 | [7] -0.166 | [8] -0.072 | IRAK-1-4 Inhibitor I -0.031 | ibrutinib -0.112 | [9] -0.111 | ralimetinib -0.051 | [11] 0.021 | pinometostat -0.069 | [12] -0.099 | [13] -0.016

SLC9A6 isoform 3 (UniProt Q92581)
UniProt Q92581, sequence (Q92581 whole entry, looked up): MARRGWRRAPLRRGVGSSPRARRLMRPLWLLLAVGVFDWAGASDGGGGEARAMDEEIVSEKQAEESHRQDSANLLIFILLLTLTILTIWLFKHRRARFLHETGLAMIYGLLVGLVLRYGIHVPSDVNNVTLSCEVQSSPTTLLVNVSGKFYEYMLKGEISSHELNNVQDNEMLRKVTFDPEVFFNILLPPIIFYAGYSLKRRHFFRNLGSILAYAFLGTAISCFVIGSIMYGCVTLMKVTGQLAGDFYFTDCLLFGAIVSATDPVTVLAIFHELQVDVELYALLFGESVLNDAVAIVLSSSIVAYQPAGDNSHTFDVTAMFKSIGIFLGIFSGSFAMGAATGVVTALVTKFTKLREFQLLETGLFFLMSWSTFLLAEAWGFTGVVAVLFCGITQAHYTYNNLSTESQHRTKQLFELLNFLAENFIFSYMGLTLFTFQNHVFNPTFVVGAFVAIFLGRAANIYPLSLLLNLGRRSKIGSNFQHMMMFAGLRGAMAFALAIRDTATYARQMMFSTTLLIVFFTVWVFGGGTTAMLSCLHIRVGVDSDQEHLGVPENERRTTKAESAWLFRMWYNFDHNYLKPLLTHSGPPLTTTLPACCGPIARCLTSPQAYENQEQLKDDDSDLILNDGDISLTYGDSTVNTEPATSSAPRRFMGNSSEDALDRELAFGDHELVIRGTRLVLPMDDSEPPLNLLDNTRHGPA
inactive: erlotinib 0.006 | [1] 0.013 | [14] -0.103 | [3] -0.022 | [4] 0.18 | [6] -0.068 | [7] 0.021 | [8] 0.006 | ibrutinib -0.012 | [9] 0.004 | [15] 0.051 | [13] 0.075

SLC46A1 (UniProt Q96NT5)
UniProt Q96NT5, sequence (Q96NT5 whole entry, looked up): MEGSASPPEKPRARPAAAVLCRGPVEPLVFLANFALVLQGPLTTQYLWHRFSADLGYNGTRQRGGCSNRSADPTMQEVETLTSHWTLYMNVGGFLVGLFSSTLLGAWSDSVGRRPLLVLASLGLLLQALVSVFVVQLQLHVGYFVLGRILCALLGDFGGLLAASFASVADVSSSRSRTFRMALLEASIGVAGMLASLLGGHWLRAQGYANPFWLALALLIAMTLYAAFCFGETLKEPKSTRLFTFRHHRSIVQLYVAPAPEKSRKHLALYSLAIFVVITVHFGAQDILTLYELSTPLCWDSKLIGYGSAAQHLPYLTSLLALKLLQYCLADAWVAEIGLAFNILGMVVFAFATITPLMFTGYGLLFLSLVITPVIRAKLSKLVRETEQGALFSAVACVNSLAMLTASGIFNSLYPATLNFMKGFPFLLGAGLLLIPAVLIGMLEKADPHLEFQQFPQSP
inactive: erlotinib 0.094 | [1] -0.017 | [14] -0.054 | [3] -0.042 | [6] 0 | [7] -0.193 | [8] 0.091 | [9] -0.008 | [15] -0.04 | [13] -0.049

SPAG9 isoform 4 (UniProt O60271)
UniProt O60271, sequence (O60271 whole entry, looked up): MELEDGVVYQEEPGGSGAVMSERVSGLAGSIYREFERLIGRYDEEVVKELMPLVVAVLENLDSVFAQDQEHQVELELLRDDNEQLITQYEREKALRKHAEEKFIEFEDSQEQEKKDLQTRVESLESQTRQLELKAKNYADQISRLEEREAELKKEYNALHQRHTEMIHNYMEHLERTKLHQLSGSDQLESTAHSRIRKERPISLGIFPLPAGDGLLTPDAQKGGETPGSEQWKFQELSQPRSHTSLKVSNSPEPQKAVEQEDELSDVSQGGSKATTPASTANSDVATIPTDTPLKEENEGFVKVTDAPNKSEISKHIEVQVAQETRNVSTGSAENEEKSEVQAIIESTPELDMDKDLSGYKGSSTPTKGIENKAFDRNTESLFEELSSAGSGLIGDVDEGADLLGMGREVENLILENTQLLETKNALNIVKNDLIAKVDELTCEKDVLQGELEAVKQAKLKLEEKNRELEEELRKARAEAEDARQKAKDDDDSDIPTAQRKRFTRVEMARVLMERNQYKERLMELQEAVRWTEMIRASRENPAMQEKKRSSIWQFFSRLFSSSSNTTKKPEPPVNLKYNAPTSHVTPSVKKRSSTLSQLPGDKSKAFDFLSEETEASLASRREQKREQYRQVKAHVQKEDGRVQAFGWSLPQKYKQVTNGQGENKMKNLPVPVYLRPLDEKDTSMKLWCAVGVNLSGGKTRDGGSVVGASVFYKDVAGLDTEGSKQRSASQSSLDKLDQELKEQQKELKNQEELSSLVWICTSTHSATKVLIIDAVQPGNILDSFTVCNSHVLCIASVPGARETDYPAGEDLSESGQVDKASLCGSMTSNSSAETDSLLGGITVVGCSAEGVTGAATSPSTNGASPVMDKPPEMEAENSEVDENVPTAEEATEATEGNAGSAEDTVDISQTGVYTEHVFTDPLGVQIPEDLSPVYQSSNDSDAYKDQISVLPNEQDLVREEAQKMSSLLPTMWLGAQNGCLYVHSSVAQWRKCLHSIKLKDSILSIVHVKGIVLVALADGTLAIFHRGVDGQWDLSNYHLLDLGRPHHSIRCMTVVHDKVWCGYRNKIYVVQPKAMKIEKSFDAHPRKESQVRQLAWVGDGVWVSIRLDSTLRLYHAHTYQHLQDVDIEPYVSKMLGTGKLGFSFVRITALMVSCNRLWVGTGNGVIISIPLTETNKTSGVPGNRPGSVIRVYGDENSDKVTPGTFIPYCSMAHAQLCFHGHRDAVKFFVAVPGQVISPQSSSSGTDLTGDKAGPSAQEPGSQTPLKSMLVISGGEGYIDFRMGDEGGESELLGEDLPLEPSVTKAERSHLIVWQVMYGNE
inactive: erlotinib 0.019 | [1] 0.048 | [14] -0.087 | [3] -0.103 | [4] -0.065 | [5] 0.272 | [6] 0.04 | [7] 0.03 | [8] 0.119 | IRAK-1-4 Inhibitor I -0.027 | ibrutinib 0.349 | [9] 0.14 | ralimetinib 0.191 | [15] -0.202 | [11] 0.049 | pinometostat 0.061 | [12] -0.003 | [13] -0.243

TC2N (UniProt Q8N9U0)
UniProt Q8N9U0, sequence (Q8N9U0 whole entry, looked up): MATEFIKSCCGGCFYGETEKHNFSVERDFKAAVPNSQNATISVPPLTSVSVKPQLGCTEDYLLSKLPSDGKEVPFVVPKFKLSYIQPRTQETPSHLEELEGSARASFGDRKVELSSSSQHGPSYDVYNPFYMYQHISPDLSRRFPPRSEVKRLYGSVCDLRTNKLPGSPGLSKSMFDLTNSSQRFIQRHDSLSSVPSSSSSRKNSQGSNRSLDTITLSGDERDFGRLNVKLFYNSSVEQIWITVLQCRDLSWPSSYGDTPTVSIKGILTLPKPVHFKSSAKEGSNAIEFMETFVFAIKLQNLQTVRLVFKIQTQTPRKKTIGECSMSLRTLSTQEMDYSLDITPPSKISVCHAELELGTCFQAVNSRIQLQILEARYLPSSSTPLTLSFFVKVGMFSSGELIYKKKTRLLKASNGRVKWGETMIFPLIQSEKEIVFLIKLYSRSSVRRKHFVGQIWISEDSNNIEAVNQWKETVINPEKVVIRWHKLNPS
inactive: [1] 0.038 | [3] 0.362 | [5] -0.021 | [6] 0.054 | [7] 0.042 | [8] -0.004 | [9] -0.486 | ralimetinib -0.036 | [11] 0.028 | [12] -0.364 | [13] 0.014

SLC8B1 (UniProt Q6J4K2)
inactive: erlotinib 0.111 | [1] 0.089 | [14] 0.003 | [3] -0.039 | [4] 0.095 | [5] 0.016 | [6] 0.032 | IRAK-1-4 Inhibitor I 0.096 | ibrutinib -0.091 | [9] 0.112 | ralimetinib -0.093 | [15] -0.378 | [11] 0.048 | pinometostat 0.019

SLC39A11 (UniProt Q8N1S5)
inactive: erlotinib -0.042 | [1] -0.009 | [14] 0.05 | [3] 0.043 | [4] 0.009 | [5] 0.07 | [6] 0.053 | [7] -0.144 | [8] 0.019 | IRAK-1-4 Inhibitor I 0.092 | ibrutinib 0.066 | [9] 0.051 | ralimetinib 0.012 | [15] -0.117 | [11] -0.051 | pinometostat -0.085 | [12] -0.024 | [13] 0.07

SP2 (UniProt Q02086)
inactive: [1] 0 | [3] 0.229 | [6] 0.095 | IRAK-1-4 Inhibitor I -0.126 | [9] -0.472 | pinometostat 0.212

SNRK (UniProt Q9NRH2)
inactive: IRAK-1-4 Inhibitor I -0.126 | pinometostat -0.087

TCOF1 isoform 3 (UniProt Q13428)
inactive: erlotinib 0.062 | [2] -0.193 | [14] -0.172 | [5] -0.056 | [7] 0.101 | [8] 0.012 | ralimetinib 0.522 | [10] -0.095 | [15] -0.01 | [11] 0.176 | [13] -0.642

SSBP4 (UniProt Q9BWG4)
inactive: erlotinib 0.08 | [1] 0.076 | [14] 0.043 | [3] -0.054 | [4] -0.056 | [5] -0.052 | [6] -0.099 | [7] 0.022 | [8] -0.024 | IRAK-1-4 Inhibitor I 0.013 | ibrutinib 0.001 | [9] -0.081 | ralimetinib -0.131 | [15] 0.058 | [11] 0.011 | pinometostat 0.09 | [12] 0.013 | [13] 0.015

SLC39A1 (UniProt Q9NY26)
active: [15] -1.06
inactive: erlotinib 0.123 | [14] 0.053

SMPD4 isoform 2 (UniProt Q9NXE4)
inactive: [1] -0.001 | [3] 0.134 | [4] -0.027 | [6] -0.003 | [7] -0.011 | [8] 0.05 | IRAK-1-4 Inhibitor I 0.016 | ibrutinib -0.156 | [9] 0.196 | pinometostat 0 | [13] 0.115

TAF6L (UniProt Q9Y6J9)
inactive: erlotinib 0.042 | [1] 0.08 | [14] -0.132 | [3] 0.009 | [5] -0.051 | [6] 0.088 | [7] -0.069 | [8] -0.197 | [9] 0.054 | ralimetinib -0.092 | [15] 0.023 | [11] 0.122 | [12] 0.118 | [13] -0.03

TM7SF3 (UniProt Q9NS93)
UniProt Q9NS93, sequence (Q9NS93 whole entry, looked up): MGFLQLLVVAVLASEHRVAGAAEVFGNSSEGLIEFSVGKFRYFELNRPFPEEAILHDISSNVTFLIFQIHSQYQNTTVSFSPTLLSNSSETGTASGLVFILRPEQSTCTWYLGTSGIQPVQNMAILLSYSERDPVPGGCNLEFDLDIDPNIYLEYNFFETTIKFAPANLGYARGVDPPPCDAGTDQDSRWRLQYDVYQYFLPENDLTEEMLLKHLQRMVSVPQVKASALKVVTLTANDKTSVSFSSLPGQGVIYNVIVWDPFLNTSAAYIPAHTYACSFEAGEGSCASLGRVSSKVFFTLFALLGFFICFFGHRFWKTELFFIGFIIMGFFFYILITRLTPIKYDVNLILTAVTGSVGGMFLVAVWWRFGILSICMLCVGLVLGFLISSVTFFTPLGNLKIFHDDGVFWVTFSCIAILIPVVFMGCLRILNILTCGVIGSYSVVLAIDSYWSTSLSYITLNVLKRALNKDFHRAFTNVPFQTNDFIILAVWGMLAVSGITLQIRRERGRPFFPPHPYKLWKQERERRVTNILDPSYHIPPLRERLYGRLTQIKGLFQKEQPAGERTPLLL
active: [15] -0.485
inactive: erlotinib -0.073 | [1] 0.053 | [14] 0.03 | [3] -0.101 | [4] 0.034 | [5] 0.02 | [6] 0.061 | [7] 0.001 | [8] 0.123 | IRAK-1-4 Inhibitor I -0.06 | ibrutinib 0.014 | [9] 0.055 | ralimetinib -0.068 | [11] 0.01 | pinometostat -0.036 | [12] 0.016 | [13] 0.057

TBC1D2 (UniProt Q9BYX2)
UniProt Q9BYX2, sequence (Q9BYX2 whole entry, looked up): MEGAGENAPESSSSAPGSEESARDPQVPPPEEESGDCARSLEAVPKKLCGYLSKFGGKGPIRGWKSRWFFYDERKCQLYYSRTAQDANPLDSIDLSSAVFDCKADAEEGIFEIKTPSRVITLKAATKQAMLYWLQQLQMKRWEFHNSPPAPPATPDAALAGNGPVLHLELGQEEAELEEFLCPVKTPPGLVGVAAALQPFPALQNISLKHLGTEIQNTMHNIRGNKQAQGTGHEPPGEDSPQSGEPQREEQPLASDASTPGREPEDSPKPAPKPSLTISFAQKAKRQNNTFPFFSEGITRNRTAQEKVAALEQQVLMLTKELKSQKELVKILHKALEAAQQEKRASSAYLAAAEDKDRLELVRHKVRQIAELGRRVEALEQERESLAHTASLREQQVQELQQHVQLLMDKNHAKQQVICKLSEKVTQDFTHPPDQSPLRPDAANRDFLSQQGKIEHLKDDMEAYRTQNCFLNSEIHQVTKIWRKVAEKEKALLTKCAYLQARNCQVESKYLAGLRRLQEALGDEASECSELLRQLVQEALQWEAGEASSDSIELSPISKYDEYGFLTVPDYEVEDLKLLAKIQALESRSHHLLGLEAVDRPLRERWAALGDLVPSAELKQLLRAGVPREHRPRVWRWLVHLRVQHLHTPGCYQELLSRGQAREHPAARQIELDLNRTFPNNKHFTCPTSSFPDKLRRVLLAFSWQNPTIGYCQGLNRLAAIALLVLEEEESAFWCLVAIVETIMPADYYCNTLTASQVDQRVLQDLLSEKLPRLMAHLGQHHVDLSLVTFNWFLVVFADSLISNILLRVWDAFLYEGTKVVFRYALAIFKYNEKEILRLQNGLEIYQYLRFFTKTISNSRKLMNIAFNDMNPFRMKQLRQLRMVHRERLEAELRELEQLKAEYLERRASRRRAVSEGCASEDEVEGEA
inactive: [1] 0 | [2] -0.042 | [3] 0.063 | [6] -0.006 | [9] -0.208 | [10] 0.007
